An excerpt weighted towards active compounds, which were near 4% of everything screened.
Wnt bcat act: Wnt/beta-catenin pathway activators, primary screen, cell-based, plate reader, single point; 300,000 tested, 1.2% active; activation, % at 9.35 µM; Wnt/beta-catenin reporter cell assay, activator; in the data active = activation above about 30%, passing the limit was not always enough; inconclusive = no clear call, values can overlap the other calls
MITF act: activators of MITF-driven TRPM1 promoter reporter, primary screen, cell-based, SK-MEL-5, luciferase, single point; SK-MEL-5 TRPM1-promoter luciferase, 24 h; % of positive control, neutral wells = 0; 300,000 tested, 0.75% active; activation, % at 12.5 µM;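 active = mean activation of at least 80% with every replicate also reaching 80%; inconclusive = mean reaches 80% but some replicate falls short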
MITF TRPM1 inh: inhibitors of MITF-dependent TRPM1 promoter reporter, primary screen, cell-based, SK-MEL-5, single point, luciferase; inhibition, % at 12.5 µM; SK-MEL-5 TRPM1 promoter luciferase, 24 h; 330,000 tested, 0.83% active;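 active = mean inhibition across replicates of 60% or more, whatever share of single replicates reaches that level; inconclusive = some that reach 60%, reason not given; inactive = mean inhibition across replicates below 60%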
EWS-Fli block: EWS/Fli-driven NR0B1 reporter inhibitors, primary screen, A673 cells, NR0B1 luciferase, luminescence, MLPCN library. AID 651661, 2012. 350,000 tested, 0.67% active. viability-normalised. inhibition, % at 12.6 µM;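 active = mean inhibition of at least 50% after viability correction, with every replicate also passing that limit; inconclusive = mean reaches 50% but only one of two replicates passes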;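 also: firefly luciferase signal divided by Alamar Blue viability fluorescence both relative to DMSO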
esBAF inh: Bmi1 luciferase reporter increase in mESCs, primary screen, esBAF inhibitor project, mouse ES cells, Bmi1 luciferase knock-in, single point | 24 h; 100% = twice the neutral-well signal | AID 602393, 2012 | 350,000 tested, 2% active | reporter increase, % at 12.5 µM; in the data active = activation above about 40%; inconclusive = no clear call, values can overlap the other calls;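 also: a rise in the Bmi1 reporter signal indicates esBAF inhibition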
PAX8 reporter: inhibitors of PAX8-driven TPO luciferase reporter, primary screen, RMG-I cells, single concentration; SteadyGlo, 24 h; inhibition, % at 12.6 µM; 360,000 tested, 1.2% active;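 active = mean replicate inhibition at least 60% with every replicate also reaching 60%; inconclusive = only one of the two criteria is met; inactive = mean below 60% and not all replicates reaching 60%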;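 also: luciferase light reporting Pax8 driven TPO promoter activity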
Large screens that a line does not name were inactive; ! = a repeat was not active.

CCCNC(=O)Nc1ccc2c(c1)C(=O)N(C)C[C@H](OC)[C@@H](C)CN(S(C)(=O)=O)[C@@H](C)CO2	none (no result: Wnt bcat act, MITF act, MITF TRPM1 inh, esBAF inh, PAX8 reporter)
CCn1cc(Br)c(C(=O)Nc2ccc(F)c(Cl)c2)n1	esBAF inh 57.7 (no result: MITF act, EWS-Fli block)
CSc1ncc(C(=O)Nc2ccc(C(C)=O)cc2)c(-c2ccccc2)n1	esBAF inh 61
c1ccc(-c2nnc(-c3ccccn3)c(-c3ccccn3)n2)nc1	none (no result: MITF act, MITF TRPM1 inh, esBAF inh)
CC1(C(=O)Nc2nc3ccccc3s2)CC1(Br)Br (stereo unspecified)	MITF act 82.9, esBAF inh inconclusive
O=C(NCC1CCCO1)c1cc(-c2ccccc2)on1 (stereo unspecified)	none (no result: Wnt bcat act, EWS-Fli block, PAX8 reporter)
COc1ccc(NC(=S)NC(=NS(=O)(=O)c2ccc(Cl)cc2)c2ccccc2)cc1	esBAF inh 113
COCC(=O)N(C)C[C@@H]1Oc2ncc(-c3ccccc3C)cc2C(=O)N([C@H](C)CO)C[C@H]1C	none (no result: Wnt bcat act, MITF act, MITF TRPM1 inh, PAX8 reporter)
Cc1ccccc1S(=O)(=O)N1CCCCN2[C@H](CO)[C@H](c3ccc(-c4ccccc4)cc3)[C@@H]2C1	none (no result: Wnt bcat act, MITF act, MITF TRPM1 inh, esBAF inh)
CN(C)c1ccc(N=Nc2ccc3ncccc3c2)cc1	none
CCc1ccccc1NC(=O)COc1ccc2c(c1)OCO2	none (no result: esBAF inh)
COc1ccc(S(=O)(=O)N(C)C[C@@H]2Oc3ccc(NC(=O)Cn4cnnn4)cc3CC(=O)N([C@H](C)CO)C[C@H]2C)cc1	none (no result: Wnt bcat act, MITF act, MITF TRPM1 inh, PAX8 reporter)
Nc1ccc(C(=O)Nc2nc3ccccc3s2)cc1	Wnt bcat act 35
CCOC(=O)c1sc(NC(=O)c2ccccc2OC)nc1C	EWS-Fli block 86
CC12CN(C(=O)c3ccccc3Br)CC(C)(CN(C(=O)c3ccccc3Br)C1)C2=O	Wnt bcat act 41 (no result: MITF act)
CCOc1ccc(/C=N/NC(=O)c2ccccc2O)cc1CN1CC2CC(C1)c1cccc(=O)n1C2 (stereo unspecified)	esBAF inh 57 (no result: PAX8 reporter)
O=C(N/N=C/c1ccc(O)cc1)c1cc(-c2ccc3c(c2)OCO3)n[nH]1	none
C[C@@H]1CN([C@@H](C)CO)C(=O)Cc2cc(NC(=O)Cc3cn(C)c4ccccc34)ccc2O[C@H]1CN(C)Cc1ccc(C(F)(F)F)cc1	PAX8 reporter 71 (no result: Wnt bcat act, MITF act, MITF TRPM1 inh)
Oc1ccc(C[C@H]2CNC(=S)N2CC2CCCN2C[C@H](Cc2ccc(O)cc2)N2C[C@H](Cc3ccccc3)N(CC3CCCCCC3)C2=S)cc1 (stereo partly specified)	PAX8 reporter 90.0
NNC(=O)c1cc2ccccc2cc1O	MITF TRPM1 inh 76.3 (no result: Wnt bcat act, EWS-Fli block, esBAF inh)
C[C@@H]1CCCCO[C@@H](CN(C)C(=O)c2ccccc2)[C@H](C)CN([C@@H](C)CO)C(=O)c2cc(NC(=O)C3CCCCC3)ccc2O1	none (no result: Wnt bcat act, MITF act, MITF TRPM1 inh)
Cc1ccc(S(=O)(=O)NN=Cc2ccccc2Cl)cc1	Wnt bcat act 34 (no result: MITF act, MITF TRPM1 inh)
C[C@H]1CN([C@@H](C)CO)C(=O)Cc2cc(NC(=O)CCN3CCOCC3)ccc2O[C@H]1CN(C)Cc1ccc(C(F)(F)F)cc1	EWS-Fli block 60 (no result: Wnt bcat act, MITF act, MITF TRPM1 inh)
Fc1ccccc1CN1[C@@H]2CNC[C@H]1C2c1ccc(-c2ccncc2)cc1 (stereo partly specified)	none (no result: Wnt bcat act, MITF act, MITF TRPM1 inh, esBAF inh)
C[C@H]1C(=O)N(C)CCN1Cc1cn(C)nc1-c1ccc(Oc2ccccc2)cc1	none
Cc1ccc(S(=O)(=O)Nc2ccc3c(c2)C(=O)N([C@H](C)CO)C[C@@H](C)[C@H](CN(C)S(=O)(=O)c2ccc(Cl)cc2)OCCCC[C@H](C)O3)cc1	PAX8 reporter 88 (no result: Wnt bcat act, MITF act, MITF TRPM1 inh, esBAF inh)
COc1ccc(Nc2nc3ccccc3n2C)cc1	Wnt bcat act 41
O=[N+]([O-])c1ccc(NN=Cc2ccc(O)cc2)nc1	Wnt bcat act 67, esBAF inh 95
CCC(=O)N1C[C@H](O)COC[C@@H]2O[C@H](CC(=O)N3CCCCC3)CC[C@H]21	none (no result: Wnt bcat act, MITF act, MITF TRPM1 inh)
O=C(Oc1c(Cl)cc(Cl)c2cccnc12)c1cccs1	none (no result: Wnt bcat act, EWS-Fli block)
CCN(CC)c1ccc(C=NNc2ccc([N+](=O)[O-])cn2)cc1	Wnt bcat act 48 (no result: esBAF inh)
C(=C\c1nnc(-c2cccs2)o1)/c1ccccc1	MITF act 123 (no result: PAX8 reporter)

Screening data deposited in PubChem by Broad Institute.
